The values that follow come from PubChem BioAssay (NCI).

Structures are written as SMILES. Compounds without any hit were thinned out: in the full panel of roughly 83,000, 20% have a hit.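 Interpretation: 100, growth as untreated; towards 0, rising growth inhibition; 0, no net growth; 0 to -100, cell death. Compounds scoring below 10 were considered active.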 A number with no mark means an inactive call. The source made the active and inactive calls.

Common to all, as to experiment: NCI-60 one-dose screen, 48 h (100 = growth as untreated, 0 = no growth, -100 = all killed)
Settings in all cases: 10 µM unless noted

Test [1] has as its system HCT-15 colon.
In test [2] the test system is HT29 colon.
The subject of test [3] is SNB-75 CNS.
In test [4] the test system is SNB-19 CNS.
Test [5] has as its system U251 CNS.
Test [6] concerns PC-3 prostate.
Test [7] concerns UACC-62 melanoma.
Test [8] has as its system LOX IMVI melanoma.
Test [9] relates to SK-MEL-28 melanoma.

For the compound `CC(=O)c1cc2c(N)c(C(=O)Nc3ccccc3)sc2nc1C`, the growth is 60.3% in test [1]; 67.3% in [2]; 66.8% in test [3]; 68.4% in test [4]; 73.5% in test [5]; 81% in test [6]. Besides, the growth was 31.5% in [7], 85.4% in test [8] and 78.4% in test [9].
For `COc1cc2c(cc1-c1c(C)noc1C)ncc1nc(C3CCCC3)n([C@H](C)COC(F)F)c12`, the growth is 16.8% in [1]; 18.3% in test [2]; 37.4% in test [3]; 49.5% in test [4]; 39.7% in test [5]; 31.8% in test [6]. Further, the growth in test [7] was 20.7%; in test [8], 13.2%; in test [9], 53.8%.
Regarding `COc1ccc(/C=N/C2=C(C#N)C(c3ccc(N(C)C)cc3)c3ccc4ccccc4c3O2)cc1` (stereo not drawn), the growth in [1] was 38.7%; in test [2], 48.4%; in test [3], -7.87% (active); in test [4] it was 68%; in test [5], 71.1%; in [6], 52.5%. Further, the growth was 48.3% in [7], 37.3% in [8] and 74.4% in test [9].
With `CC(C)n1c(/C=C/[C@@H](O)C[C@@H](O)CC(=O)O)c(-c2ccc(F)cc2)c2ccccc21`, the growth in test [1] was 50.6%; in [2], 75.9%; in test [3], 29.9%; in [4], 55.7%; in test [5], 15.9%; in test [6], 26.5%. The values for the growth in [7], in test [8] and in [9] were 16.3%, 5.69% (active) and 72.9%, respectively.
As to `CN(C)c1ccc(N=Nc2ccc(Br)cn2)c(O)c1`, the growth was 28.3% in test [1]; 21.9% in test [2]; 39.1% in test [3]; 19.6% in test [4]; 11.4% in [5]; 33.3% in test [6]. In addition, the growth in test [7] is -45.3% (active); in test [8], 6.61% (active); in test [9], 29.9%.
Turning to `O=C1c2cc3c(cc2-c2c1c1ccc(F)cc1c(=O)n2CCCNCCO)OCO3`, the growth was -41.8% (active) in test [1]; -74.3% (active) in test [2]; -98.5% (active) in test [3]; -21.9% (active) in [4]; -82.8% (active) in test [5]; -41.9% (active) in [6]. In addition, the growth in [7] is -60.5% (active); in [8], -88.3% (active); in test [9] it was -13.8% (active).
For the compound `O=C(/C=C/c1cc(CN2CCOCC2)c(O)c2ncccc12)c1cc(CN2CCOCC2)c(O)c2ncccc12`, the growth in test [1] was 16.2%; in [2], 16.8%; in test [3], 32.2%; in test [4] it was 20.7%; in test [5], 3.35% (active); in [6], 23.7%. Moreover, the growth in test [7] was 10.1%; in [8], 19.3%; in [9], 37%.
In the case of `OCc1ccc(N2CCc3cccc(F)c3C2)cc1Cl`, the growth in test [1] was 88.9% [0.1 µM]; in test [2], 16.2% [0.1 µM]; in test [3] it was 108% [0.1 µM]; in [4] it was 85.2% [0.1 µM]; in test [5], 53.5% [0.1 µM]; in test [6], 89.1% [0.1 µM]. For the same compound, the growth is -11.2% [0.1 µM] (active) in [7], 105% [0.1 µM] in test [8] and 113% [0.1 µM] in test [9].
Take `COc1cc(-c2nc3ccccc3[nH]2)ccc1OCC(=O)N=Nc1c(O)[nH]c2ccc(Cl)cc12`: the growth in test [1] was 77.4%; in test [2], -59% (active); in [3], -88.4% (active); in test [4], -93.1% (active); in test [5], -95% (active); in test [6], -73% (active). Besides, the growth is -64.3% (active) in test [7], -97.1% (active) in test [8] and -65.4% (active) in test [9].
Regarding `CCCCn1c(-c2ccc(C(=O)O/N=C(\N)c3ccc4c(c3)OCO4)cc2)nc(-c2ccccc2)c1-c1ccccc1`, the growth is 19.4% in test [1]; 19.7% in test [2]; -15.4% (active) in test [3]; 58.8% in [4]; 45% in test [5]; 42.5% in [6]. Besides, the values for the growth in [7], in test [8] and in [9] were 67.9%, -72.5% (active) and 76.9%, respectively.
`COc1ccc(/C=C2\Oc3cc(OCCCCN4CCCC4)ccc3C2=O)cc1`: the growth is 9.45% (active) in test [1]; 6.71% (active) in test [2]; 98.1% in test [3]; 83.7% in test [4]; 62.6% in [5]; 75.6% in test [6]. Further, the growth was 90.5% in [7], -84.7% (active) in test [8] and 107% in test [9].
For `O=Nc1c(O)c(Cl)cc2ccccc12`, the growth in test [1] was 87.9%; in test [2], 83.1%; in test [3], 62%; in test [4], 88.9%; in test [5], 65.6%; in test [6], 66.7%. Also, the growth in test [7] is 77.5%; in test [8], 72.4%; in [9], 92.1%.
In the case of `O=c1cc(CSc2nnc(-c3ccc(F)cc3)o2)c2ccc3ccccc3c2o1`, the growth is 98.4% in test [1]; 95% in test [2]; 98.3% in test [3]; 101% in [4]; 102% in [5]; 92.5% in test [6]. Also, the growth in test [7] is 93.5%; in [8], 87.7%; in test [9], 110%.
As for `Nc1n[nH]c2ccc([C@@H]3Nc4cc5c(cc4[C@H]4C6CCC(C6)[C@@H]34)C(=O)NC5)cc12` (stereo partly drawn), the growth in test [1] is 15.2%; in test [2] it was 12%; in test [3] it was 2.29% (active); in [4], 28.2%; in [5] it was 18.1%; in test [6] it was 16.8%. Further, the growth in test [7] was 38.9%; in test [8], 18.2%; in [9], 59.2%.
For the compound `Cc1ccc(NC(=O)C2CCC(CN3CCN(C)CC3)CC2)cc1Nc1nccc(-c2cccnc2)n1` (stereo not drawn), the growth was 95.2% in test [1]; 100% in test [2]; 77.6% in test [3]; 100% in test [4]; 95% in [5]; 103% in test [6]. Also, the values for the growth in [7], in [8] and in test [9] were 103%, 90.8% and 99.7%, respectively.
For the compound `COc1ccc(N=Nc2nccs2)c(O)c1`, the growth in test [1] is 25.4%; in [2], 40.2%; in [3] it was 81.9%; in test [4] it was 51.4%; in [5], 27.8%; in [6], 42.1%. In addition, the growth in [7] was 36.8%; in test [8], 11.5%; in test [9], 81.4%.
Consider `O=C(O)COc1ccc(Cl)cc1C1CCCCC1`, for which the growth in [1] is 106%; in test [2] it was 104%; in test [3], 88.1%; in [4], 99.9%; in [5], 102%; in test [6], 102%. Also, the figures for the growth in test [7], in test [8] and in test [9] were 95.6%, 106% and 108%, respectively.
In the case of `COc1ccc(/C=C\c2cc(OC)c(OC)c(OC)c2)cc1OC(=O)c1cccc(Cn2cc(CCOC(=O)[C@H](N)Cc3cn(C)c4ccccc34)nn2)c1`, the growth in [1] was 12.4%; in [2], 8.6% (active); in [3] it was 22.9%; in [4], 31.2%; in test [5], 19.2%; in test [6], 18.8%. Besides, the figures for the growth in test [7], in [8] and in test [9] were 42.7%, 22.3% and 63.1%, respectively.
On to `CCCCCCCCCCCCC[N+](C)(C)Cc1ccccc1`, for which the growth in test [1] is 64.7%; in test [2], -62.7% (active); in test [3], -52.9% (active); in test [4], -60.7% (active); in test [5], 7.89% (active); in [6], -23.7% (active). Moreover, the values for the growth in test [7], in test [8] and in [9] were -83.9% (active), -88.3% (active) and -57% (active), respectively.
On to `COc1ccc(/C=C/c2nc(-c3n[nH]c(=O)n3-c3ccccc3)c3ccccc3n2)cc1`, for which the growth in [1] was 93.8%; in [2], 101%; in [3], 81.7%; in [4] it was 96.7%; in test [5], 99.5%; in [6], 95.9%. In addition, the figures for the growth in test [7], in [8] and in test [9] were 87.2%, 97.2% and 106%, respectively.
`CCNC(=O)Oc1ccc(/C(=C(\C)c2ccc(Cl)cc2)c2ccc(OCCN3CCCCC3)cc2)cc1`: the growth in test [1] is 2.75% (active); in test [2], 0.431% (active); in [3], 61.7%; in test [4], 64.5%; in test [5], 32.9%; in test [6], 28.7%. The growth is -45.7% (active) in [7], 10.6% in test [8] and -30.4% (active) in test [9].
Regarding `CCOc1ccc(-n2nc(C(=O)Nc3ccccc3)nc2-c2cc(OC)c(OC)c(OC)c2)cc1`, the growth was 35.4% in [1]; 13% in [2]; 35.1% in test [3]; 55.8% in test [4]; 36.1% in test [5]; 44.9% in test [6]. Besides, the growth in test [8] is 55.8%.
Regarding `CCCCN(CCCC)CCCn1c(-c2ccccc2)ccc1-c1ccccc1`, the growth in test [1] was 55.3%; in test [2] it was 33.1%; in [3], 83.4%; in test [4], 83.4%; in test [5], 58.3%; in [6], 48%. The growth in test [7] was 82.4%; in [8] it was 68.7%; in test [9], 88.8%.
With `COc1ccc(SC2c3ccc(C)cc3Oc3nc(N)c(C#N)c(N)c32)cc1` (stereo not drawn), the growth in [1] was -79.9% (active); in test [2] it was -65.1% (active); in test [3], -45.5% (active); in test [4], -69.3% (active); in test [5] it was -93.3% (active); in [6] it was -67.9% (active). The growth in test [7] is -46.2% (active); in test [8], -94.3% (active); in test [9], -82.3% (active).
Consider `CC[C@]1(O)C[C@@H]2CN(CCc3c([nH]c4ccccc34)[C@@](C(=O)OC)(c3cc4c(cc3OC)N(C)[C@H]3[C@@](O)(C(N)=O)[C@H](O)[C@]5(CC)[C@@H]6C[C@@H]6CN6CC[C@]43[C@@H]65)C2)C1`, for which the growth was 11.9% in [1]; 2.2% (active) in test [2]; 50.8% in test [3]; 30.9% in test [4]; 10.7% in test [5]; 20.7% in test [6]. In addition, the values for the growth in test [7], in [8] and in test [9] were 35.7%, 18.3% and 68.1%, respectively.
In the case of `CCCCN1CCCn2c1nc1c2c(=O)n(CCC)c(=O)n1CCC`, the growth in [1] is 106%; in test [2], 97.8%; in [3], 74.2%; in test [4], 96.6%; in [5], 91.8%; in test [6], 91.3%. Further, the growth in [7] was 85.4%; in test [8], 93.8%; in test [9], 103%.
For `CCC(=O)c1ccc(Cl)s1`, the growth in test [1] was 105%; in test [2] it was 96.9%; in [3] it was 91.4%; in [4], 102%; in test [5], 94.6%; in test [6], 98.4%. Moreover, the growth in test [7] was 106%; in test [8], 107%; in test [9], 99.6%.
For `O=C1Nc2c(ccc(Cl)c2Cl)/C1=C\c1cc(C(F)(F)F)cc(C(F)(F)F)c1`, the growth was -80.8% (active) in test [1]; -26.5% (active) in test [2]; 13.7% in [3]; 21.7% in test [4]; -54.2% (active) in test [5]; 0.08% (active) in test [6]. Further, the growth is -3.92% (active) in [7], -90.1% (active) in [8] and -21% (active) in [9].
With `COc1cc(Nc2cc(C)nc(N3CCN(c4ccnc5cc(Cl)ccc45)CC3)n2)cc(OC)c1`, the growth was 5.63% (active) in test [1]; 3.4% (active) in test [2]; 8.38% (active) in test [3]; 27.5% in [4]; 9.56% (active) in test [5]; 22.8% in test [6]. In addition, the growth in [7] was -2.21% (active); in test [9], 44.5%.
